# PLK1 PBD inh = qHTS for Inhibitors of PLK1-PDB (polo-like kinase 1 - polo-box domain): Primary Screen; Serine/threonine-protein kinase PLK1 (Homo sapiens), P53350; Plk1 PBD binding of FITC phosphopeptide, fluorescence polarization; Potency, µM, for inactives: max response, negative = inhibition, most hits filed as inhibitors; actives 2.8% (n = 360,000); AID 720504, 2013; further: series mostly up to about 57 µM; nearly all actives have a fitted effect of over 65% in size
# DT40 TDP1 CPT = qHTS for Inhibitors of human tyrosyl-DNA phosphodiesterase 1 (TDP1): qHTS in cells in presence of CPT; chicken DT40 Tdp1-/-;hTDP1 cells + 20 nM CPT, ATP luminescence, 48 h; Potency, µM (top dose mostly 46.2 µM), for the others: at the top dose activity change, negative = growth inhibition, hits mostly inhibitors; actives 12% (n = 420,000); further: nearly all actives have a fitted effect of over 55% in size
#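 Chicken DT40 Tdp1-/- cells complemented with human TDP1, 400 cells/well, exposed to compounds plus 20 nM camptothecin for at least 48 h at 37 C; viability read as ATP content by CellTiter-Glo luminescence.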
# VDR inh = Inhibitors of the vitamin D receptor (VDR): qHTS; actives 0.93% (n = 400,000); Potency, µM, without a hit: max response, negative = inhibition, most hits filed as inhibitors; VDR-SRC2-3 peptide fluorescence polarization, 2 h
# Target sequence (P11473 whole entry, looked up): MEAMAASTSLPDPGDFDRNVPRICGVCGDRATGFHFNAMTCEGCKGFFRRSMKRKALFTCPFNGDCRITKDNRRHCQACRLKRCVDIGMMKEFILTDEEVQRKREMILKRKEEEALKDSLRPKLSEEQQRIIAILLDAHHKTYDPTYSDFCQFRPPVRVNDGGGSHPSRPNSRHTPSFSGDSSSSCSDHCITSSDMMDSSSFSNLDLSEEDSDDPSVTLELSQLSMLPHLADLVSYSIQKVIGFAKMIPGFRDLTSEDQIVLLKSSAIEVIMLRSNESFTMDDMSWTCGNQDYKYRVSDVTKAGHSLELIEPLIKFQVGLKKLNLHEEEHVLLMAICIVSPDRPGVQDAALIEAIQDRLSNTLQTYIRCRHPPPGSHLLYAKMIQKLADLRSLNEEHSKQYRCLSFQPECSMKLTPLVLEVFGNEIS
#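 Fluorescence polarization assay of small-molecule disruption of VDR binding to coregulator peptide SRC2-3. Compounds and controls pin-transferred, then read after 2 h incubation at ambient room temperature.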
# TDP1 block = qHTS Assay for Inhibitors of Tyrosyl-DNA Phosphodiesterase (TDP1) | Tyrosyl-DNA phosphodiesterase 1 (Homo sapiens), Q9NUW8 | recombinant TDP1, AlphaScreen DNA substrate cleavage | Potency, µM (titrated, usually from 130 µM), for the others: top-dose activity change, negative = inhibition, most hits filed as inhibitors | actives 0.28% (n = 350,000) | AID 485290, 2010; further: nearly all actives have a fitted effect of over 40% in size
#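 Here, a 5' biotin and 3' phosphotyrosine-FITC DNA oligonucleotide reports Tdp1 activity: intact substrate bridges AlphaScreen beads, while cleavage leaves a 3' phosphate and drops signal. All incubations at room temperature.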
# DT40 TDP1 no CPT = qHTS for Inhibitors of human tyrosyl-DNA phosphodiesterase 1 (TDP1): qHTS in cells in absence of CPT. DT40 Tdp1-/- hTDP1 cells, no CPT, ATP luminescence, 48 h. Potency, µM (titrated, usually from 46.2 µM), inactives show top-dose activity change, negative = growth inhibition, actives largely listed as inhibitors. actives 15% (n = 420,000). AID 686978, 2013; further: nearly all actives have a fitted effect of over 55% in size
#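 DT40 Tdp1-/-;hTDP1 cells, no CPT (DMSO vehicle only), 400 cells/well; compounds pin-transferred; ≥48 hr, 37 °C; CellTiter-Glo 30 min RT dark, luminescence read.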
# KAT2A inh = qHTS Assay for Inhibitors of GCN5L2 | Histone acetyltransferase KAT2A (Homo sapiens), Q92830 | GCN5L2 HAT assay, ThioGlo1 CoA-SH fluorescence | Potency, µM (series often up to 58.9 µM), for inactives: top-dose activity change, negative = inhibition, usual class: inhibitors | actives 0.21% (n = 390,000)
#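 GCN5L2 (20 nM) in 50mM HEPES pH 7.5, 0.1mM EDTA, 0.01% Tween-20 preincubated 15 min with compounds at room temperature. Reaction started with H3(1-25) 75uM, acetyl-CoA 70uM, ThioGlo1 50uM; CoA-thiol fluorescence (Ex340/Em540) read at 0 and 20 min.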
# TbPYK confirm = qHTS of Trypanosoma Brucei Inhibitors: Confirmatory Assay for Cherry-picked Compounds | shares compounds with PLK1 PBD inh | recombinant TbPYK, Kinase-Glo ATP luminescence | Potency, µM (titrated, usually from 76.9 µM), inactives show top-dose activity change, negative = inhibition, most hits filed as inhibitors | actives 67% (n = 890) | AID 720569, 2013; further: nearly all actives have a fitted effect of over 70% in size
# TbPYK orthogonal = qHTS of Trypanosoma Brucei Inhibitors: Orthogonal Assay for Cherry-picked Compounds; recombinant TbPYK, ADP-Glo luminescence, 60 min; actives 62% (n = 890); Potency, µM (highest dose often 76.9 µM), inactives show at the highest dose activity change, negative = inhibition, most hits filed as inhibitors; AID 720584, 2013; shares compounds with PLK1 PBD inh; further: nearly all actives have a fitted effect of over 75% in size
# * hit, by the source's call; ? = inconclusive; nt = no result given; ! = not active in a repeat; [ ] = dose if it differs, or a comment. In the library only some 18% were active in any assay of this set; here they are far more common. The call rests on the fitted dose curve; in most records, active means well fitted curve in the direction sought with a large enough effect; inconclusive means small, poorly fitted or top-dose-only effect, or another doubt; inactive means no such curve, though single readings can be large; an effect the other way counts as inactive or inconclusive. On the % scale 0 is the no-effect control and ±100 the full control effect; potency means the concentration at half of the fitted maximal effect.
SMILES,PLK1 PBD inh,DT40 TDP1 CPT,VDR inh,TDP1 block,DT40 TDP1 no CPT,KAT2A inh,TbPYK confirm,TbPYK orthogonal
Oc1cc(O)cc(/C=C/c2ccc(O)c(O)c2)c1,-13%,10µM*!,-13%,2%,0.65µM*,?,11µM*,?
CCOc1ccc(C(=O)NCCNC(=O)c2ccc(OCC)cc2)cc1,-7%,-1%,2%,nt,20%,-1%,nt,nt
Oc1ccc(N2CCN(Cc3nc4ccccc4[nH]3)CC2)cc1,-7%,-21%,3%,10%,?,-4%,18µM*,28µM*
O=C(NCc1ccco1)c1cc(-c2ccncc2)nc2ccccc12,-6%,-13%,-8%,6%,-12%,-3%,nt,nt
c1ccc(Nc2nc3ccccc3n3nnnc23)cc1,-17%,?,-13%,nt,?,-10%,nt,nt
Cc1ccc(-c2csc3ncn(-n4c(C)ccc4C)c(=O)c23)o1,?,23µM*,?,13%,18µM*,?,-24%,?
Cc1ccc(NC2=C(NC(=O)c3ccccc3)C(=O)c3ccccc3C2=O)cc1Cl,27µM*,8.2µM*,-15%,9%,21µM*,-8%,?,?
Cn1ncc(Br)c1C(=O)NC(=S)N1CCN(c2ccccn2)CC1,0%,?,10%,-2%,?,3%,28µM*,32µM*
CCc1ccccc1NC(=O)Cn1c(=O)ccc2cc(S(=O)(=O)N3CCCC3)ccc21,nt,?,-3%,8%,?,1%,nt,nt
COc1ccc(NC(=O)c2nc3ccccc3s2)cc1,-19%,25%,16%,-3%,-21%,-8%,nt,nt
O=C(Cc1ccc(Br)cc1)NCCc1ccc(F)cc1,-3%,1%,-28%,nt,-3%,0%,nt,nt
COCCn1nnnc1C(c1cc2cc(OC)c(OC)cc2[nH]c1=O)N1CCN(c2ccc(O)cc2)CC1 (stereo unspecified),?,-8%,2%,?,-17%,-1%,6.3µM*,16µM*
CCOc1ccc(C(=S)N2CCN(C)CC2)cc1,13µM*,6%,?,0%,0%,4%,13µM*,4.5µM*
CC(C)n1c(=O)[nH][nH]c1=S,11µM*,12%,50µM*,8%,-3%,14µM*,1µM*,2.5µM*
COc1ccc(C(=O)NN2CCOCC2)cc1,-1%,5%,1%,1%,3%,1%,nt,nt
O=C1C=CC(=O)N1c1ccc2ccccc2c1,8.4µM*,4.1µM*,79µM*,nt,5.2µM*,nt,25µM*,?
Cc1cc(C)cc(NC(=O)C(OC(=O)c2sccc2C)c2ccccc2)c1 (stereo unspecified),-6%,-21%,-20%,-3%,?,35%,nt,nt
CC(C)(C)C1=Nn2c(nnc2-c2n[nH]c3c2CCC3)SC1,24µM*,-7%,?,9%,-9%,-5%,10µM*,10µM*
O=C1c2sc3nc4n(c(=O)c3c2CCC1Br)CCCCC4 (stereo unspecified),-1%,3.3µM*,?,nt,2.9µM*,-10%,4µM*,5.6µM*
Cc1ccc(-n2c(=O)c3ccc(C(=O)NCc4ccccc4Cl)cc3n(Cc3cccc(F)c3)c2=O)cc1,nt,?,-2%,0%,?,-4%,nt,nt
COC(=O)/C=c1\sc2ncnn2c1=O,?,5.8µM*,-14%,nt,13µM*,-5%,28µM*,28µM*
O=C(CCSCCC(=O)NCc1ccco1)NCc1ccco1,21µM*,?,?,-9%,?,-12%,?,?
O=C(O)CC(C(=O)O)N1C(=O)/C(=C/C=C/c2ccco2)SC1=S (stereo unspecified),2.4µM*,-30%,67%,nt,-3%,-13%,?,?
Cc1cccc(CNc2ccnc(-c3ccc(C(=O)N(C)C)cc3)n2)c1,nt,?,5%,9%[56.1 µM],?,-5%,nt,nt
CC1(CC(=O)N/N=C/c2ccc(-c3ccc(C(=O)O)cc3)o2)OCCO1,-3%,6%,-4%,-5%,-12%,-19%,nt,nt
SMILES,PLK1 PBD inh,DT40 TDP1 CPT,VDR inh,TDP1 block,DT40 TDP1 no CPT,KAT2A inh,TbPYK confirm,TbPYK orthogonal
O=[N+]([O-])c1ccc(COc2ccc(CN3CCCCC3)cc2)cc1,-12%,?,2%,nt,?,nt,nt,nt
CC(C)=CCC[C@H](C)CC1Cc2[nH]c(=S)[nH]c(=O)c2C(c2ccc(Cl)cc2)O1 (stereo partly specified),-8%,?,nt,nt,?,nt,nt,nt
CC(NC(=O)COC(=O)c1ccc[nH]c1=O)c1ccccc1 (stereo unspecified),-1%,-7%,15%,3%,-16%,1%,nt,nt
N#C/C(=C/c1ccc(N2CCOCC2)o1)c1ccc(Cl)cc1,6%,?,?,13%,15µM*,-22%,?,35µM*
COc1ccc(-c2c3c(=O)n(C)c(=O)n(C)c3c3c(-c4ccc(C)cc4)nc4ccccc4n23)cc1,nt,-12%,?,4%,-23%,0%,nt,nt
COc1cccc(NC(=O)CCC2CCN(C(=O)c3cncs3)CC2)c1,-3%,1%,?,7%,-2%,-1%,20µM*,?
CCN(CC)c1ccc(C(=C2C=CC(=[N+](CC)CC)C=C2)c2ccc(S(=O)(=O)O)cc2S(=O)(=O)[O-])cc1,-13%,23µM*,57%,nt,?,nt,16µM*,2%
Cc1nnc(N2CCN(c3ccccc3)CC2)[nH]c1=O,3µM*,5.2µM*,-18%,2%,5.8µM*,-3%,3%,-3%
CCCCN1C(C)=CC(=C2C(=O)c3ccccc3C2=O)C=C1C,-23%,-19%,-2%,-8%,?,-3%,nt,nt
Cc1ccc2nc(-c3ccccn3)c(N)n2c1,-1%,?,nt,nt,?,nt,28µM*,11%
CC(=O)Nc1ccc(-c2csc(NCc3ccccc3)n2)cc1,-16%,-17%,-18%,5%,?,2%,nt,nt

# Screens from PubChem BioAssay.
